# Measurements from ChEMBL document CHEMBL3988442, “University of Dundee, Small-Polar-MMV Screening Library” (2021).
# Among all 66,000 compounds or so, about 960 (1.5%) showed an effect of 50% or more. The list comes from a sample in which strong results are over-represented; it also holds similar structures and randomly drawn compounds.
# Test system: Trypanosoma brucei
# Test: Trypanosoma brucei 72 hour study
# Format: functional, organism-based
# Parameters: scale not given: in the data most compounds retested in dose-response had high values
compound,measurement,setting,value
CO[C@H]1CCN(c2nnc(C)s2)C[C@@H]1Cc1ccccc1.O=C(O)C(F)(F)F,Percent Effect,"30.3 µM, […]",12.72%
Cc1cccc(CN(Cc2ccc(C)o2)C2CC(C)(C)NC(C)(C)C2)n1.O=C(O)CC(O)(CC(=O)O)C(=O)O,Percent Effect,"30.3 µM, […]",14.76%
CN1CC2(CCN(Cc3cccnc3)CC2)c2cccc(F)c21.Cl,Percent Effect,"30.3 µM, […]",100.8%
Cc1nc(CN2CCCC3(CCN(c4cnn(C)c4)C3=O)C2)cs1.O=C(O)C(F)(F)F (stereo not drawn),Percent Effect,"30.3 µM, […]",-9.884%
CC1c2ncc(Cn3cncn3)n2CCN1C(=O)c1ccsc1 (stereo not drawn),Percent Effect,"30.3 µM, […]",-6.898%
Cl.c1cncc(CNc2cncc(C3CCCN3)n2)c1 (stereo not drawn),Percent Effect,"30.3 µM, […]",-3.878%
Cc1nnc(N2CC[C@@H](OCC3CC3)[C@@H](Cc3ccccc3)C2)s1.O=C(O)C(F)(F)F,Percent Effect,"30.3 µM, […]",100.5%
O=C(NCc1ccco1)[C@@H]1CCO[C@@H]2CCN(CC3CC3)C[C@@H]21.O=C(O)C(F)(F)F,Percent Effect,"30 µM, 30.03 µM",-21.92%
Cc1nc(CN2CCCC(NCc3cccc4ccccc34)C2)no1 (stereo not drawn),Percent Effect,"30.3 µM, […]",-31.57%
same,Percent Effect,"10 mM, 10 mM as filed; unlikely as a test dose",-42.23%
CCc1csc(CNC2CCN(Cc3ccccc3)C2)n1 (stereo not drawn),Percent Effect,"30.3 µM, […]",-9.701%
Cc1nc(CN2CCCC(NCc3nc4ccccc4s3)C2)no1 (stereo not drawn),Percent Effect,"30.3 µM, […]",74.19%
same,Percent Effect,"10 mM, 10 mM as filed; unlikely as a test dose",66.41%
Cc1nc(CN2CCCC(NCc3csc(C(C)(C)C)n3)C2)no1 (stereo not drawn),Percent Effect,"30.3 µM, […]",71.04%
same,Percent Effect,"10 mM, 10 mM as filed; unlikely as a test dose",-25.98%
Cc1nc(CNC2CCN(Cc3ccccc3)C2)sc1C (stereo not drawn),Percent Effect,"30.3 µM, […]",100.1%
Cc1nc(CN2CCCC(NCc3ccc(Cl)s3)C2)no1 (stereo not drawn),Percent Effect,"30.3 µM, […]",-4.21%
same,Percent Effect,"10 mM, 10 mM as filed; unlikely as a test dose",-21.78%
Cc1nc(CN2CCCC(NCc3ccsc3)C2)no1 (stereo not drawn),Percent Effect,"30 µM, 30.03 µM",-22.48%
Cc1nc(CN2CCCC(NCc3cnc(C(C)(C)C)s3)C2)no1 (stereo not drawn),Percent Effect,"30.3 µM, […]",-11.81%
Cc1nc(CCNC2CCN(Cc3ccccc3)C2)sc1C (stereo not drawn),Percent Effect,"30.3 µM, […]",-17.04%
Nc1cc(N2CCCC(CO)(Cc3ccccc3F)C2)nc(N)n1 (stereo not drawn),Percent Effect,"30 µM, 30.03 µM",15.39%
CCn1nc2c(cc1=O)CN(Cc1coc(-c3ccccc3)n1)CC2,Percent Effect,"30.3 µM, […]",3.49%
CCOCC(=O)N1CCC2(CC1)COCCN2CCN(C)C.O=C(O)C(F)(F)F.O=C(O)C(F)(F)F,Percent Effect,"30.3 µM, […]",-7.88%
CCCNC(c1ccc(F)cc1)c1cccnc1.Cl.Cl (stereo not drawn),Percent Effect,"30 µM, 30.03 µM",-17.83%
CN(C)C(=O)c1ccc(C2CCCNC2)nc1.Cl.Cl (stereo not drawn),Percent Effect,"30.3 µM, […]",-34.47%
Cl.c1nc(CCC2CCCN2)cc(N2CCCCCC2)n1 (stereo not drawn),Percent Effect,"30.3 µM, […]",-0.6472%
COc1ncccc1NC(=O)NCC1CC1,Percent Effect,"30.3 µM, […]",14.51%
COc1ncccc1NC(=O)NCC1CCS(=O)(=O)C1 (stereo not drawn),Percent Effect,"30 µM, 30.03 µM",51.37%
CCN1CCC(CNC(=O)Nc2cccnc2OC)CC1,Percent Effect,"30.3 µM, […]",3.244%
CCOc1ccc(C(=O)N2CCCC(n3nc(C)nc3C)C2)cc1 (stereo not drawn),Percent Effect,10 µM,-77.91%
Cc1nnc(N2CCCC3(CN(c4ccccn4)CCO3)C2)o1.O=C(O)C(F)(F)F (stereo not drawn),Percent Effect,"30.3 µM, […]",1.863%
Cc1cc(NCc2cc(C)oc2C(F)(F)F)n2nc(C)cc2n1,Percent Effect,"30 µM, 30.03 µM",27.35%
COc1ccccc1C1(CNc2cc(C(=O)N(C)C)ccn2)CC1,Percent Effect,"30 µM, 30.03 µM",-21.75%
COc1ccccc1C1(CNc2ccc(C(=O)N(C)C)cn2)CC1,Percent Effect,"30 µM, 30.03 µM",-17.01%
COc1ccccc1C1(CNc2ccnc(C(=O)N(C)C)c2)CC1,Percent Effect,"30 µM, 30.03 µM",98.99%
Cc1noc(C)c1CN1CCN(Cc2ccncc2)c2ncccc2C1.O=C(O)C(F)(F)F.O=C(O)C(F)(F)F.O=C(O)C(F)(F)F,Percent Effect,"30 µM, 30.03 µM",43.91%
Cc1cccc(-c2cc(-c3c(C)nn(CCO)c3C)c(C#N)c(N)n2)c1,Percent Effect,"30.3 µM, […]",57.96%
CN1CCNC(Cc2ccc(-c3ccncc3)cc2)C1=O.Cl (stereo not drawn),Percent Effect,"30.3 µM, […]",-41.95%
CN(Cc1cccnc1)[C@@H]1CN(C(=O)NC2CC2)[C@@H]2CCCO[C@H]12.O=C(O)C(F)(F)F.O=C(O)C(F)(F)F,Percent Effect,"30.3 µM, […]",-11.25%
O=C(CC1CC1)N1CCC2(CC1)CN(c1ncc(F)cn1)CCO2,Percent Effect,"30.3 µM, […]",-27.29%
Cn1cc(CN2CCC(F)(F)C3(CCN(c4cccnc4)C3)C2)cn1.O=C(O)C(F)(F)F.O=C(O)C(F)(F)F (stereo not drawn),Percent Effect,"30.3 µM, […]",3.133%
Cc1nc(NCc2ccc(F)cc2)cc(C2CCCN2)n1.Cl (stereo not drawn),Percent Effect,"30.3 µM, […]",-9.094%
Cc1nc(CNC(=O)N2CCN(c3ccc(Cl)cn3)CC2)sc1C,Percent Effect,"30.3 µM, […]",8.84%
CC1CCN(S(=O)(=O)c2cccnc2)c2ccccc2S1 (stereo not drawn),Percent Effect,"30 µM, 30.03 µM",80.08%
CCC(C)Oc1ccc(CNCCc2c[nH]cn2)cc1Cl (stereo not drawn),Percent Effect,"30 µM, 30.03 µM",-7.702%
CN1CCO[C@@H]2CN(C(=O)NCc3ccccc3)CC[C@@H]2C1.O=C(O)C(F)(F)F,Percent Effect,"30.3 µM, […]",-54.53%
CN(Cc1ccco1)C[C@H]1OC[C@@H]2CN(c3ncc(F)cn3)CC[C@@H]21.O=C(O)C(F)(F)F.O=C(O)C(F)(F)F,Percent Effect,"30.3 µM, […]",-14.08%
Fc1cnc(N2C[C@H]3CCC[C@@]3(COc3ccccn3)C2)nc1.O=C(O)C(F)(F)F.O=C(O)C(F)(F)F,Percent Effect,"30 µM, 30.03 µM",83.95%
CC(=O)N1CCC(N2CCC(c3nc(C)cc(C)n3)C2)CC1.O=CO (stereo not drawn),Percent Effect,"30.3 µM, […]",-13.11%
COCCN1CCC(CNC(=O)Nc2ccc(-c3ccccc3)cc2)C1 (stereo not drawn),Percent Effect,"30.3 µM, […]",100.6%
COc1ccc(-n2ccnc2-c2ccc(C(=O)O)s2)cc1CO,Percent Effect,"30 µM, 30.03 µM",-62.12%
Cc1cc(C)c2cc(CNC3CCCCC3)c3nn(C)c(=O)n3c2c1,Percent Effect,"30.3 µM, […]",100.6%
Cc1ncsc1CN1C[C@@H]2COC[C@]2(C(=O)NCC2CC2)C1.O=C(O)C(F)(F)F,Percent Effect,"30 µM, 30.03 µM",-10.84%
NC(=O)CNC(=O)c1ccc(CNCc2ccc(F)cc2F)cc1,Percent Effect,"30 µM, 30.03 µM",-29.88%
CN(C)C(=O)N1CC2(CCNCC2)c2cc(Cl)ccc21.Cl,Percent Effect,"30.3 µM, […]",-10.23%
Nc1ncc(-c2ccc(NC(=O)[C@@H]3CCCCN3)cc2)cn1,Percent Effect,"30.3 µM, […]",8.453%
CN(C(=O)c1ncn2c1CN(C)S(=O)(=O)c1ccccc1-2)C1CC1.O=C(O)C(F)(F)F,Percent Effect,"30 µM, 30.03 µM",-19.09%
Cc1nc(CN2CC[C@H](OCC3CC3)[C@@H]2Cc2cccnc2)cs1.O=C(O)C(F)(F)F.O=C(O)C(F)(F)F,Percent Effect,"30.3 µM, […]",-53.44%
Cc1ccc(N2CCC3(CN(Cc4ccncc4)CCC3(F)F)C2)nn1.O=C(O)C(F)(F)F.O=C(O)C(F)(F)F (stereo not drawn),Percent Effect,"30.3 µM, […]",-39.6%
CN(Cc1cccnc1)[C@@H]1CN(C(=O)c2ccoc2)[C@@H]2CCCO[C@H]12.O=C(O)C(F)(F)F.O=C(O)C(F)(F)F,Percent Effect,"30.3 µM, […]",-7.538%
COCC(O)CN(C)c1cc(C(F)(F)F)nc(-c2cccnc2)n1 (stereo not drawn),Percent Effect,"30 µM, 30.03 µM",57.96%
Cc1nc(C)c(C(=O)N2CCc3nc4c(C)csc4c(=O)n3CC2)s1.Cl,Percent Effect,"30.3 µM, […]",-52.81%
CN(C)C(=O)[C@H]1C[C@H]2OCC[C@H]2N(Cc2ccc3ccccc3n2)C1.O=C(O)C(F)(F)F.O=C(O)C(F)(F)F,Percent Effect,"30.3 µM, […]",-111.9%
CCS(=O)(=O)c1ccccc1N1CCC(NC2CCCC2)CC1,Percent Effect,"30.3 µM, […]",22.61%
CSCC[C@@H](CO)Nc1ccc(-c2nc(C3CC3)no2)cn1,Percent Effect,"30.3 µM, […]",19.73%
CCOc1cc2c(cc1CNC(Cc1cccs1)c1nccs1)OCO2.Cl (stereo not drawn),Percent Effect,"30.3 µM, […]",-21.18%
O=C(COc1ccccc1F)N1CCCCC1c1ccn2ccnc2n1 (stereo not drawn),Percent Effect,"30.3 µM, […]",-11.94%
Cc1nc(C)c(COc2ccc(S(=O)(=O)N(C)C)cc2)s1,Percent Effect,"30 µM, 30.03 µM",-44.61%
CNC(=O)CN1CCOCC2(C1)CN(C(=O)CC(C)C)CCO2.O=C(O)C(F)(F)F (stereo not drawn),Percent Effect,"30 µM, 30.03 µM",-16.33%
CC(C)(C)NC(=O)NC(=O)CNc1c(F)cccc1N1CCCC1,Percent Effect,"30 µM, 30.03 µM",-52.35%
COC(=O)c1ccc2c(-c3ccnc(NCCO)n3)c[nH]c2c1,Percent Effect,"30.3 µM, […]",8.363%
COc1ccc(NC(=O)c2cnc(N(C)C3CCCCC3)nc2N)cc1,Percent Effect,"30.3 µM, […]",61%
COc1cccc(-c2noc(C3CCN(Cc4ccccc4C)C3)n2)c1.Cl (stereo not drawn),Percent Effect,"30.3 µM, […]",-12.24%
Cc1cc(F)c(S(=O)(=O)NCC(C)(C)N)cc1F.Cl,Percent Effect,"30 µM, 30.03 µM",-16.06%
CC(C)Nc1cc(-c2c[nH]nc2C2CCN(C(=O)C3CC3)C2)ccn1 (stereo not drawn),Percent Effect,"30.3 µM, […]",99.82%
O=C(C1CCOCC1)N1CCc2ncc(CN3CCOCC3)n2CC1.O=C(O)C(F)(F)F,Percent Effect,"30.3 µM, […]",-405.3%
COc1cc(-c2nc3c([nH]2)CCCNC3=O)cc(OC)c1OC,Percent Effect,"30 µM, 30.03 µM",-56.65%
Cc1ccc(N(C)C2CCN(C(=O)c3ccsc3)CC2)nn1,Percent Effect,"30 µM, 30.03 µM",59.68%
CC(C)OCCCN(Cc1ccncc1)Cc1cc(F)ccc1F.Cl,Percent Effect,"30.3 µM, […]",-3.291%
CC1c2ncc(Cn3cccn3)n2CCN1Cc1ccc(F)cc1.O=C(O)C(F)(F)F (stereo not drawn),Percent Effect,"30.3 µM, […]",6.386%
O=C(O)C(F)(F)F.O=C(O)C(F)(F)F.c1cnc(N2C[C@H]3CCN(CCN4CCCC4)C[C@H]3C2)cn1,Percent Effect,"30.3 µM, […]",4.729%
Cc1cc2occ(CC(=O)N3CCC4(CCCN(C)C4=O)C3)c2cc1Cl (stereo not drawn),Percent Effect,"30.3 µM, […]",2.516%
COCCN1CCn2c(CN(C)C(C)C)cnc2C1.O=C(O)C(F)(F)F.O=C(O)C(F)(F)F,Percent Effect,"30.3 µM, […]",0.5782%
CC1N(c2cnn(C)c2)C(=O)COC12CCN(c1ccccn1)CC2.O=C(O)C(F)(F)F (stereo not drawn),Percent Effect,"30.3 µM, […]",-14.53%
O=C(O)CCn1ccc2c(nnc3c(-c4ccc(F)cc4)cnn32)c1=O,Percent Effect,"30 µM, 30.03 µM",-41.42%
CN1CCC(CCc2ccnc(NC(=O)c3ccccn3)c2)CC1,Percent Effect,"30.3 µM, […]",24.76%
CNc1nc(C2CCCN2C(C)=O)nc2c1CN(CCO)CC2.O=CO (stereo not drawn),Percent Effect,"30.3 µM, […]",20.17%
CCCC(=O)N(CCCN1CCOCC1)c1nc2c(F)cccc2s1.Cl,Percent Effect,"30.3 µM, […]",24.42%
CC(C)C1CN(S(C)(=O)=O)CCCN1Cc1ccc(F)cc1 (stereo not drawn),Percent Effect,"30 µM, 30.03 µM",-25.6%
O=C(Cc1cccc(F)c1)N1CCc2ncnc(NC3CC3)c2CC1.O=C(O)C(F)(F)F,Percent Effect,"30.3 µM, […]",-65.72%
CCN(CC)CCn1c(=O)oc2ccccc21.Cl,Percent Effect,"30 µM, 30.03 µM",-24.39%
Nc1cc(C(=O)N2CCC(Oc3cccc(C(F)(F)F)c3)CC2)ccn1,Percent Effect,"30.3 µM, […]",19.92%
Cn1cc(CN2CCCC(CCc3ccccc3C(F)(F)F)C2)cn1 (stereo not drawn),Percent Effect,"30 µM, 30.03 µM",-18.52%
CC(C)c1n[nH]c(C2CN(C(=O)Cn3ccccc3=O)CCO2)n1 (stereo not drawn),Percent Effect,"30.3 µM, […]",9.582%
CCN1CCC2(CC1)CC(NCc1cccc(C)n1)c1ccccc1O2.O=C(O)C(F)(F)F.O=C(O)C(F)(F)F.O=C(O)C(F)(F)F (stereo not drawn),Percent Effect,"30 µM, 30.03 µM",-8.099%
CCn1ccnc1CN1CCCC(CO)(Cc2cccc(Cl)c2)C1 (stereo not drawn),Percent Effect,"30 µM, 30.03 µM",109.3%
Cl.O=C(c1ccccc1F)N1CC2(CCNCC2)c2cc(Cl)ccc21,Percent Effect,"30.3 µM, […]",-26.55%
